Measured values published in the supplement of paper PMC10941209.
Unmarked numbers belong to inactive results.

Test system: Toxoplasma gondii RH 2F1 tachyzoites (intracellular in HFF)
Assay: parasite survival relative to DMSO control; higher = less antiparasitic activity, active = 20 or less
Details: 1 µM; 72 h
How it was run: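 Intracellular Toxoplasma gondii RH-2F1 tachyzoites, which express β-galactosidase, were grown in HFF cells (5 × 10^3 cells/well, 96-well plates) infected with 5 × 10^3 parasites in D2 medium for 3 h, then treated with compound at 1 μM for 72 h at 37°C in 5% CO2. Cells were lysed for 15 min, then CPRG was added and absorbance read at 570 nm after 30 min. Survival is the signal as a percentage of DMSO-treated infected controls, from 2 or more biological replicates.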

SMILES: Nc1cnn(C2OC(CO)C(O)C2O)c(=O)n1 (stereo not given)
- parasite survival: 76.2%

SMILES: CN1CCN(Cc2ccc(-c3cnc4[nH]cc(-c5ccc6[nH]ccc6c5)c4c3)cc2)CC1
- parasite survival: 7.23% (active)

SMILES: NC(=O)c1nccn([C@@H]2O[C@H](CO)[C@@H](O)[C@H]2O)c1=O
- parasite survival: 59.3%

SMILES: O=C(NC(=O)N1CCCc2ccccc21)c1cccc(Cl)c1
- parasite survival: 28.3%

SMILES: O=C(Nc1ccccc1C(=O)O)c1cccc(Oc2ccccc2)c1
- parasite survival: 39.4%

SMILES: Clc1ccc(COC(Cn2ccnc2)c2ccc(Cl)cc2Cl)c(Cl)c1 (stereo not given)
- parasite survival: 21.8%

SMILES: O=C1[C@H](CC[C@H](O)c2ccc(F)cc2)[C@@H](c2ccc(O)cc2)N1c1ccc(F)cc1
- parasite survival: 91.5%

SMILES: CCCCC(CC)CNC(=N)NC(=N)NCCCCCCNC(=N)NC(=N)NCC(CC)CCCC (stereo not given)
- parasite survival: 3.8% (active)

SMILES: O=c1[nH]cnc2c1ncn2[C@H]1CC[C@@H](CO)O1
- parasite survival: 79.3%

SMILES: Cc1cccc(CC(=O)N[C@H]2CCOC2=O)c1
- parasite survival: 38.3%

SMILES: O=C(Nc1nnc(-c2ccc(Cl)cc2)o1)c1ccc(F)cc1
- parasite survival: 41.1%

SMILES: CCc1nc(N)nc(N)c1C#CC(C)c1cc(OC)cc(-c2ccncc2)c1 (stereo not given)
- parasite survival: 4.08% (active)

SMILES: CCNC(=O)Nc1cn2c(-c3ncc(CC)cn3)cc(-c3cccnc3)cc2n1
- parasite survival: 34.6%

SMILES: Cc1cc(CCCOc2c(C)cc(-c3noc(C(F)(F)F)n3)cc2C)on1
- parasite survival: 67.2%

SMILES: N=c1n(CCN2CCCCC2)c2ccccc2n1CC(O)COc1ccc(Cl)cc1Cl (stereo not given)
- parasite survival: 10.8% (active)

SMILES: NC(=O)c1cnccn1
- parasite survival: 52.5%

SMILES: O=C(NN1C(=O)[C@@H]2[C@@H]3C=C[C@@H]([C@H]4C[C@@H]34)[C@@H]2C1=O)c1ccc(C(F)(F)F)cc1
- parasite survival: 66.1%

SMILES: CC(C)Oc1cccc(NC(=O)c2ccccc2C(F)(F)F)c1
- parasite survival: 74.1%

SMILES: Nc1nc(O)c(Br)c(-c2cccc(Cl)c2)n1
- parasite survival: 63.8%

SMILES: OC(Cn1cncn1)(Cn1cncn1)c1ccc(F)cc1F
- parasite survival: 46%

SMILES: CC(C)c1ccc(COc2cccc(-c3cc([S+](C)[O-])c(C#N)c(=O)[nH]3)c2)cc1 (stereo not given)
- parasite survival: 13.2% (active)

SMILES: Cn1cncc1[C@@](N)(c1ccc(Cl)cc1)c1ccc2c(c1)c(-c1cccc(Cl)c1)cc(=O)n2C
- parasite survival: 59.1%

SMILES: O=C(Cc1ccccc1F)Nc1nc2ccccc2[nH]1
- parasite survival: 38.1%

SMILES: Fc1ccc(-n2cc(Cn3c(-c4cccc(F)c4)nc4ccccc43)nn2)cc1
- parasite survival: 50.1%

SMILES: Cc1ccc(N2CCC(CCOc3ccc(S(C)(=O)=O)cc3)CC2)nn1
- parasite survival: 73.2%

SMILES: N=C(N)NCCCCC(=O)Nc1cc(C(F)(F)F)cc(NC(=O)c2cc(C(=O)Nc3cc(C(F)(F)F)cc(NC(=O)CCCCNC(=N)N)c3O[C@@H]3CCNC3)ncn2)c1O[C@@H]1CCNC1
- parasite survival: 58.7%

SMILES: O=C(O)C(Cc1c[nH]c2ccccc12)N1C(=O)c2ccccc2C1=O (stereo not given)
- parasite survival: 46.6%

SMILES: O=C(Nc1[nH]c(=O)ncc1F)c1ccccc1
- parasite survival: 84.3%

SMILES: CC(C)(C)c1cc(CCC(=O)N2CCC2)cc(C(C)(C)C)c1O
- parasite survival: 52.9%

SMILES: Cc1ccccc1NC(=O)Nc1cccc([N+](=O)[O-])c1
- parasite survival: 24.2%

SMILES: CCCc1ccc(-c2cc3cn([C@H]4C[C@H](O)[C@@H](CO)O4)c(=O)nc3o2)cc1
- parasite survival: 61.6%

SMILES: COc1cc(C(C)(C)CCCC(C)C)cc(OC)c1OC
- parasite survival: 36.9%

SMILES: O=C(O)[C@H]1C2CCC(CC2)[C@@H]1Nc1nc(-c2c[nH]c3ncc(F)cc23)ncc1F
- parasite survival: 44.8%

SMILES: O=C(N[C@H](CCS)C(=O)N[C@H](Cc1ccccc1)C(=O)O)c1cc2ccccc2[nH]1
- parasite survival: 45.8%

SMILES: C[C@@]1(O)[C@H](O)[C@@H](CO)O[C@H]1n1ccc2c(N)ncnc21
- parasite survival: 58.6%

SMILES: COc1cccc(N2CCN(C3=Nc4c(F)cccc4[C@H](CC(=O)O)N3c3cc(C(F)(F)F)ccc3OC)CC2)c1
- parasite survival: 41.2%

SMILES: CC[C@@]1(O)C(=O)OCc2c1cc1n(c2=O)Cc2cc3c([N+](=O)[O-])cccc3nc2-1
- parasite survival: 57.5%

SMILES: Nc1ccc2oc(=O)ccc2c1I
- parasite survival: 80.5%

SMILES: O[C@@](Cn1cnnn1)(c1ccc(F)cc1F)C(F)(F)c1ccc(-c2ccc(OCC(F)(F)F)cc2)cn1
- parasite survival: 28.8%

SMILES: O=C(NC1CCCc2c1[nH]c1ccc(Cl)cc21)c1ccccn1 (stereo not given)
- parasite survival: 63.8%
